# Screens: PubChem BioAssay, Broad Institute
# HIF act – HIF pathway transcriptional activation; U2OS HRE-luciferase reporter, luminescence; normalized: DMSO 0%, desferrioxamine 100%; 0.32% of 300,000 active; activation, % at 7.5 µM (by protocol);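 active = mean activation of at least 10% of the iron chelator positive control signal, with at least half of replicates also reaching 10%; inconclusive = mean and replicate majority disagree about reaching 10%; inactive = mean and most replicates under 10%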
# ALR H2O2 inh – human ALR oxidase inhibition via reduced H2O2; 3.8% of 290,000 active; purified ALR, DTT oxidation, H2O2 HRP-luminol luminescence; P55789; inhibition, % (no concentration beside the values);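 active = mean replicate inhibition above about 79%, with every replicate also reaching it, limit read from the data; inconclusive = only one of the two criteria met; inactive = mean below limit and not every replicate reaching it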
# Target sequence (P55789 whole entry, looked up): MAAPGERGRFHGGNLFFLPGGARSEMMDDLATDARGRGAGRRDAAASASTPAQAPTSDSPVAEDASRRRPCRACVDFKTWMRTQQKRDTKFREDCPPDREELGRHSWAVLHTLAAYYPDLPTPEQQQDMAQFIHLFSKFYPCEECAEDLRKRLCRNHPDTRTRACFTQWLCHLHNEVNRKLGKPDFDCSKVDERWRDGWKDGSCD
# SUMO Mot1 rescue – SUMOylation pathway inhibition by Mot1-301 growth rescue. 1% of 320,000 active. growth rescue, % at 18.8 µM. S. cerevisiae Mot1-301 growth rescue, ATP luminescence, 38.5C; percent above DMSO median, 100 means doubled;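 active = every valid replicate shows activation above 250% relative to neutral control wells; inactive = the rest, any valid replicate at or below 250%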;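 note: OY570 slx delta 5 strain wells were the positive control but not used for scaling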
# AI-2 QS mod – Vibrio harveyi AI-2 quorum sensing modulation; 0.4% of 300,000 active; activity change, % at 7.5 µM; Vibrio harveyi JMH597 AI-2 luminescence/OD600 ratio, 9 h; stronger effect = lower value; strain lacks LuxN and CqsS sensors; 0 = neutral-control median; in the data active = activity change below about -75%, passing the limit was not always enough; inconclusive = no clear call, values can overlap the other calls;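 note: luminescence divided by OD600 gain over 9 h not by final OD600 alone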
# Numbers without * were called inactive; ? = inconclusive; · = no result given. Most compounds without a hit are left out; they make up all but 4.8% or so of the library.
SMILES,HIF act,ALR H2O2 inh,SUMO Mot1 rescue,AI-2 QS mod
CC(=O)Nc1ccc(SCCN2CC[C@@H](C)CCC2=O)cc1,·,98.8*,8.1,·
O=C(NCCCn1ccnc1)C(=O)NCC(c1cccnc1)N1CCN(c2ccccc2)CC1 (stereo unspecified),0.1,98.9*,2.3,0.1
O=C(Cn1nc(C(F)(F)F)c2c1CCCCC2)N1CCOCC1,-0.1,·,-1.2,-6.0
CN(C)c1ccc(/C=C(/NC(=O)c2ccccc2Cl)C(=O)NCCN2CCOCC2)cc1,0.5,88.5*,-0.3,-6.2
CCOc1ccc(N2CC(C(=O)NNC(=O)c3ccc(Br)cc3)CC2=O)cc1 (stereo unspecified),-0.1,-11.9,28.3,-9.0
CC1C(=O)NN=C1C(=O)N/N=C\c1ccc(O)cc1O (stereo unspecified),-0.2,98.2*,-3.2,-18.1
CN(Cc1ccccc1)S(=O)(=O)CCNC(=O)c1ccc2c(c1)OCO2,-0.4,·,·,-1.2
CC(=O)Nc1ccc(SCC(=O)N(CCC#N)c2cc(C)cc(C)c2)cc1,0.5,98.2*,-6.5,15.3
Cc1ccc2nc(NCCCO)[nH]c2c1,0.6,97.2*,-5.6,16.3
C(#Cc1ccccc1)CN1CCCCC1,-0.2,-3.3,14.1,14.8
O=C(CNC(=O)c1ccco1)OCc1ccc(Br)cc1,-1.3,0.9,13.0,-76.5*
CCCC(=O)NC(c1ccccc1OC)c1ccc2cccnc2c1O (stereo unspecified),69.0*,·,-14.7,-22.1
Oc1cccc2cnccc12,-0.4,99.0*,34.2,29.7
COc1ccc(N2CCN(C(=O)CCNS(=O)(=O)c3cccs3)CC2)cc1,0.1,94.1*,-1.5,35.4
Cc1[nH]n(-c2ccccc2)c(=S)c1C=Nc1cccc([N+](=O)[O-])c1,1.7,-3.3,9.2,28.3
CCOC(=O)C1(CCOc2ccccc2)CCN(CC(O)CO)CC1 (stereo unspecified),1.9,·,5.1,-10.7
CC(=O)Nc1cccc(-c2cn3ccc(C)cc3n2)c1,2.9,?,2.8,21.9
CC(C)(C)OC(=O)NCCc1nnc(SCc2ccccc2Cl)o1,0.8,-4.9,-13.8,13.2
COc1cc(C#CC#CCN2CCCCC2)ccc1O,0.3,99.2*,-0.2,2.6
CCCC(=O)NC(c1ccco1)c1cc(Cl)c2cccnc2c1O (stereo unspecified),-0.1,-21.2,-9.5,-5.1
CC(C)(O)C#Cc1ccc(C(=O)NC2CCCCC2)s1,4.7,96.6*,0.8,29.4
CCCCn1c(N)c(N(Cc2ccccc2OC)C(=O)CN2C(=O)NC(C)(c3ccccc3)C2=O)c(=O)[nH]c1=O (stereo unspecified),-0.2,-12.1,5.0,9.2
O=C(O)c1cccc(N2CCCC2=O)c1,47.4*,4.1,0.2,-2.7
COc1ccc(S(=O)(=O)N2CCCCCC2)cc1C(=O)OCC(=O)NC(N)=O,-0.3,·,-8.3,8.4
COc1cccc(CNC(=O)COC(=O)c2nc(Cl)c(Cl)c(Cl)c2Cl)c1,·,·,21.5,·
SMILES,HIF act,ALR H2O2 inh,SUMO Mot1 rescue,AI-2 QS mod
CCCCC(NC(=O)Cc1c(C)c2cc3c(-c4ccccc4)coc3c(C)c2oc1=O)C(=O)O (stereo unspecified),-0.2,97.9*,133.3,-7.8
ONC=Nc1cccc2nonc12,11.8*,·,7.7,19.1
CCOC(=O)CNc1nnc(SCC(=O)OCC)[nH]c1=O,0.1,100.2*,82.5,9.7
COc1cc(CC(=O)OCC(=O)N2CCCCC2)cc(OC)c1OC,-6.9,-0.5,-6.3,30.7
CCN(Cc1ccccc1)C(=O)CS(=O)(=O)c1ccccc1,-0.4,·,-17.3,8.1
COc1cc(/C=N/NC(=O)C2(O)c3ccccc3-c3ccccc32)ccc1O,0.2,99.4*,-6.8,14.0
COc1ccccc1NC(=O)CSc1nccc(-c2ccco2)n1,·,-7.4,-19.6,·
COc1cc(/C=C/C(=O)OCC(=O)Nc2ccccc2Sc2ccc(Cl)cc2)ccc1O,-0.5,91.2*,8.2,50.6
O=C(Nc1cc(Cl)ccc1-n1cncn1)c1cc(F)c(F)c(F)c1F,-0.1,11.8,42.9,32.6
CCOc1ncc(S(=O)(=O)N2CCN(CC)CC2)cc1C(=O)O,-0.5,-3.3,-12.0,10.7
COc1ccccc1NC(=O)c1ccc2[nH]c(C)c(C)c2c1,2.4,86.8*,-10.0,1.8
COc1ccccc1-c1cc(C(=O)Nc2c(C)n(C)n(-c3ccccc3)c2=O)no1,-0.3,96.9*,44.6,27.4
O=C(CN1C(=O)CSc2ccc(S(=O)(=O)N3CCOCC3)cc21)NCc1ccc(F)cc1,0.1,0.2,-10.0,27.0
N=C1/C(=C/c2ccc(OC(=O)c3ccco3)cc2)C(=O)N=C2SC=CN12,0.2,97.7*,26.1,21.4
O=C(CN1C(=O)c2ccc([N+](=O)[O-])cc2C1=O)Nc1ccccc1N1CCCC1,-0.1,62.0,-13.3,-0.5
COc1ccc(Cl)cc1N1C(=O)/C(=C\c2sccc2C)N=C1SCC(=O)NC1CC1,-0.8,81.0*,·,7.1
CCOC(=O)c1cc(COc2cc(Cl)cc(Cl)c2)on1,-0.5,-14.9,2.9,·
O=C(c1ccccc1)c1c[nH]c(C(=O)NNc2ccccc2)c1,0.0,-8.3,404.2*,6.5
CCN1CCN(c2c(Cl)cccc2NC(=O)c2cc3ccccc3o2)CC1,0.3,·,6.4,28.2
COc1ccc(NC(=O)CSc2ccc(C)cc2)cc1,3.6,-2.0,124.8,12.6
Nc1ccc2oc(-c3ccccn3)nc2c1,1.3,?,·,16.2
CN/N=C/c1ccc(C#N)cc1,-0.6,98.7*,-8.3,16.0
Cc1ccc(C)c(NC(=O)C(OC(=O)c2cnc(C)cn2)c2ccccc2)c1 (stereo unspecified),-0.2,-2.4,4.5,0.6
COc1ccc(OC)c(NC(=O)CN(c2ccc(C(C)C)cc2)S(=O)(=O)c2c(C)noc2C)c1,·,94.8*,222.3,29.9
C=CCN(Cc1ccc(OC)c(OC)c1)C(=O)c1cc2cc(F)ccc2[nH]1,-0.4,-9.6,-6.8,5.1
SMILES,HIF act,ALR H2O2 inh,SUMO Mot1 rescue,AI-2 QS mod
Cn1cccc1C(=O)NC(=O)COC(=O)c1cc(S(=O)(=O)N2CCCCC2)ccc1Cl,46.0*,-11.1,79.5,67.0
Cc1cc(OCC(=O)N(C)C)c2c(-c3ccccc3)cc(=O)oc2c1,-0.3,1.0,203.3,26.9
COC(=O)c1cc(-c2c(C)nn(-c3ccccc3)c2C)n[nH]1,2.8,85.9*,3.4,19.0
CC(=O)Nc1ccc(SCC(=O)c2cc(C)ccc2C)cc1,0.9,98.3*,-5.6,·
CN(C)NC(=O)c1ccsc1NC(=O)c1ccc(S(=O)(=O)N2CCCC2)cc1,-0.4,86.8*,6.0,17.5
CC1C(=O)NN=C1C(=O)N/N=C/c1ccco1 (stereo unspecified),0.0,69.5,220.2,2.6
Cc1cc(C)cc(N2CC(C(=O)Nc3cc(C)on3)CC2=O)c1 (stereo unspecified),-0.7,-2.4,340.6*,·
COc1ccc(NC(=O)CS(=O)(=O)Cc2nc(-c3ccc(C)cc3)oc2C)cc1,-0.3,-2.0,22.9,35.3
COc1ccc(-n2c(C)cc(C(=O)CSc3ccc(NC(C)=O)cc3)c2C)cc1,1.0,96.8*,5.8,34.6
CCOc1ccc(C(=O)NCC(=O)NCC(c2ccco2)N2CCCCC2)cc1 (stereo unspecified),·,-1.9,-7.2,·
COc1cccc(NC(=O)CSc2nnc(Cn3cnc([N+](=O)[O-])n3)n2C)c1,-0.7,·,1.8,27.1
